Results on nine compounds are retold here after PubChem BioAssay (Tox21).

Unmarked numbers belong to inactive results. Calls of active or inactive are those of the source. Unless noted, calls come from the whole dose curve; as a rule, active = well fitted curve in the direction sought with a large enough effect in the repeat runs; inconclusive = weak or mixed curves; inactive = no such curve, though single readings can be large; an effect the other way counts as inactive or inconclusive.

The nature of assay [1]: qHTS assay to identify small molecule antagonists of the thyroid receptor (TR) signaling pathway - cell viability counter screen (AID 743064). Note: nearly all actives have a fitted effect of over 50% in size. Note: potency is the fitted concentration of half-maximal effect. Summed up: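 CellTiter-Fluor readout, 30 min at 37 °C/5% CO2, following 23.5 h incubation of GH3.TRE-Luc cells with test compound and 1 nM T3 (final).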
(In general: qHTS replaces the single test concentration by a dilution series.)

Assay [2] can be described thus: qHTS assay to identify small molecule antagonists of the thyroid receptor (TR) signaling pathway (AID 743065). Note: nearly all actives have a fitted effect of over 55% in size. Note: potency is the fitted concentration of half-maximal effect. The method, boiled down:
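GH3.TRE-Luc rat pituitary cells (two TREs driving luciferase) were dosed with compound, then stimulated with 1 nM T3 (final) for 23.5 h at 37 C. ONE-Glo luminescence was the read-out, with CellTiter-Fluor fluorescence as the cytotoxicity counter-screen.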

Assay [3] has as its system thyroid hormone receptor (rat, GH3 cells). As to the kind of experiment: qHTS assay to identify small molecule agonists of the thyroid receptor (TR) signaling pathway (AID 743066; calls by dose curve).
Assay [4] in a line: qHTS assay to identify small molecule antagonists of the estrogen receptor alpha (ER-alpha) signaling pathway - cell viability counter screen (AID 743074; calls by dose curve;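 note: HEK293 cells carrying ER-alpha-UAS-bla reporter stimulated with 17beta-estradiol; nearly all actives have a fitted effect of over 45% in size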; note: potency is the fitted concentration of half-maximal effect).
The nature of assay [5]: qHTS assay to identify small molecule antagonists of the estrogen receptor alpha (ER-alpha) signaling pathway using the BG1 cell line - cell viability counter screen (AID 743081).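 Note: compound given together with 17beta-estradiol as the ER stimulus; series mostly up to about 70 µM; nearly all actives have a fitted effect of over 45% in size.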
The target of a further assay is Aromatase (Homo sapiens) (UniProt P11511). As to the kind of experiment: qHTS assay to identify aromatase inhibitors (AID 743083). Note: nearly all actives have a fitted effect of over 55% in size. Note: potency is the fitted concentration of half-maximal effect.
Chain of Aromatase (Homo sapiens) (P11511 whole entry, looked up): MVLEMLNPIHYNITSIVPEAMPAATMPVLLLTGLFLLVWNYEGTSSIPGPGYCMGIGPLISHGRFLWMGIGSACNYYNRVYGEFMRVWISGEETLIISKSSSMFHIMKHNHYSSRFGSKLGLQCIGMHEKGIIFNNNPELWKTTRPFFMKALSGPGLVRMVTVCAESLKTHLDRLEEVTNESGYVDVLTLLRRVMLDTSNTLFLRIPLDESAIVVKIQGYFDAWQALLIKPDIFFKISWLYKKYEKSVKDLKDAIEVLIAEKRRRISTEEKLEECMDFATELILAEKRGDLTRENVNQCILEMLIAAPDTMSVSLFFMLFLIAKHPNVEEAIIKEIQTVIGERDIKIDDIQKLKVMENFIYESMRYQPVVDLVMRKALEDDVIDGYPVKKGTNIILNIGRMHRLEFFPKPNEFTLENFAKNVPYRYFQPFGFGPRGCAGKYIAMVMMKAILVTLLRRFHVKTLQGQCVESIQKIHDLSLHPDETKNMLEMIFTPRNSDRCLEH
Assay [6] in a line: qHTS assay to identify aromatase inhibitors - cell viability counter screen (AID 743084).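 Note: cells stimulated with testosterone during compound exposure; nearly all actives have a fitted effect of over 55% in size.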
Assay [7] is described as follows: qHTS assay to identify small molecule that activate the aryl hydrocarbon receptor (AhR) signaling pathway - cell viability counter screen (AID 743086).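 Note: HepG2 liver cells carrying the AhR DRE luciferase reporter; series mostly up to about 70 µM; nearly all actives have a fitted effect of over 45% in size.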 Summed up: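 HepG2-AhR-luc (HG2L7.5c1) cells, 4000/well, treated 24 h at 37 C with compound; viability measured as CellTiter-Fluor fluorescence after 30 min in the same wells as the luciferase read.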
Assay [8] concerns the target Peroxisome proliferator-activated receptor gamma (Homo sapiens) (UniProt P37231). Nature of the assay: qHTS assay to identify small molecule agonists of the peroxisome proliferator-activated receptor gamma (PPARg) signaling pathway (AID 743094; active = well fitted activation curve with a large enough effect in the signal ratio in the repeat runs, not every such curve was filed as active; inconclusive = weak or mixed curves, or effect the other way; inactive = no such curve, though single readings can be large or run the other way; the % refers to the signal ratio; note: potency is the fitted concentration of half-maximal effect). Summed up:
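Compounds dissolved in DMSO were added to PPARg UAS-bla HEK293H cells for 17 h at 37C, and reporter expression was quantified by fluorescence intensity after 1 h with LiveBLAzer B/G FRET substrate.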

The target is the same in assay [9]. As to the kind of experiment: qHTS assay to identify small molecule antagonists of the peroxisome proliferator-activated receptor gamma (PPARg) signaling pathway (AID 743191; calls by dose curve; note: series mostly up to about 63 µM; nearly all actives have a fitted effect of over 30% in size). The method, boiled down:
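GeneBLAzer PPARg UAS-bla HEK293H cells, 5 h post-plating, exposed to compounds 17 h at 37C. LiveBLAzer B/G FRET substrate added for 1 h at room temperature; beta-lactamase reporter read by fluorescence intensity.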

The nature of assay [10]: qHTS assay to identify small molecule antagonists of the peroxisome proliferator-activated receptor gamma (PPARg) signaling pathway - cell viability counter screen (AID 743194). Note: nearly all actives have a fitted effect of over 55% in size. The method, boiled down: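 Cytotoxicity counter screen in PPARg-bla HEK293H cells, same wells as reporter assay. Compounds plus 50 nM rosiglitazone (final) for 17 h at 37 C, then viability read by CellTiter-Glo luminescence.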

Assay [11] is described as follows: qHTS assay for small molecule agonists of the antioxidant response element (ARE) signaling pathway - cell viability counter screen (AID 743203; calls by dose curve; note: nearly all actives have a fitted effect of over 55% in size). The method, boiled down:
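Following 16 hrs of compound treatment at 37C, HepG2 cells with an ARE-controlled beta-lactamase gene were lysed with CellTiter-Glo. Luminescence was read after 30 min at room temperature.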

Assay [12] can be described thus: qHTS assay for small molecule activators of the heat shock response signaling pathway - cell viability counter screen (AID 743209). Note: nearly all actives have a fitted effect of over 50% in size. The method, boiled down: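 Readout: CellTiter-Glo luminescence, 30 min at room temperature. System: HSE-bla HeLa cells, 1500/well, plated overnight. Treatment: compounds in DMSO, 5 h at 37 C.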
A short description of assay [13]: qHTS assay for small molecule activators of the heat shock response signaling pathway (AID 743210; active = well fitted activation curve with a large enough effect in the signal ratio in the repeat runs, with a control signal flat, not every such curve was filed as active; inconclusive = weak or mixed curves; the % refers to the signal ratio; note: series mostly up to about 63 µM). Summed up: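 HSE-bla HeLa cells (beta-lactamase reporter under heat shock response elements), plated overnight, then exposed to compounds 5 h at 37 C; LiveBLAzer B/G FRET substrate added, 2.5 h at room temperature, fluorescence intensity read.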
Assay [14] addresses Aryl hydrocarbon receptor (Homo sapiens) (UniProt P35869). As to the kind of experiment: qHTS assay to identify small molecule that activate the aryl hydrocarbon receptor (AhR) signaling pathway (AID 743085).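 Note: HG2L7.5c1 human HepG2 liver cells with stably integrated DRE-driven firefly reporter; series mostly up to about 70 µM; nearly all actives have a fitted effect of over 15% in size.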 Summed up:
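Stably transfected human liver carcinoma cells (HG2L7.5c1; 20 DRE-firefly luciferase) were incubated 5 h, dosed, and kept 24 h at 37C. Agonism was scored from increased luciferase luminescence.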

The nature of assay [15]: qHTS assay for small molecule agonists of the antioxidant response element (ARE) signaling pathway (AID 743202; active = well fitted activation curve with a large enough effect in the signal ratio in the repeat runs, not every such curve was filed as active; inconclusive = weak or mixed curves, or effect the other way; inactive = no such curve, though single readings can be large or run the other way; the % refers to the signal ratio; note: potency is the fitted concentration of half-maximal effect). Summed up: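 ARE-bla HepG2 cells (beta-lactamase reporter under the antioxidant response element), plated 5 hours, then exposed to compounds 16 hours at 37 C. LiveBLAzer B/G FRET substrate added for 2 hours at room temperature; fluorescence intensity read.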

In assay [16] the target is Estrogen receptor (Homo sapiens) (UniProt P03372). As to the kind of experiment: qHTS assay to identify small molecule antagonists of the estrogen receptor alpha (ER-alpha) signaling pathway (AID 743069; active = well fitted curve in the direction sought with a large enough effect in the signal ratio in the repeat runs, not every such curve was filed as active; inconclusive = weak or mixed curves, or effect the other way; inactive = no such curve, though single readings can be large or run the other way; the % refers to the signal ratio; note: potency is the fitted concentration of half-maximal effect). Summed up: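 HEK293 ER-alpha-UAS-bla GripTite cells, held overnight in 2% charcoal-stripped FBS, 5,000 cells/well, preincubated 4 h, then compound plus 17beta-estradiol for 18 h at 37C. Beta-lactamase read by LiveBLAzer B/G FRET substrate, 2 h at room temperature.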
Chain of Estrogen receptor (Homo sapiens) (P03372 whole entry, looked up): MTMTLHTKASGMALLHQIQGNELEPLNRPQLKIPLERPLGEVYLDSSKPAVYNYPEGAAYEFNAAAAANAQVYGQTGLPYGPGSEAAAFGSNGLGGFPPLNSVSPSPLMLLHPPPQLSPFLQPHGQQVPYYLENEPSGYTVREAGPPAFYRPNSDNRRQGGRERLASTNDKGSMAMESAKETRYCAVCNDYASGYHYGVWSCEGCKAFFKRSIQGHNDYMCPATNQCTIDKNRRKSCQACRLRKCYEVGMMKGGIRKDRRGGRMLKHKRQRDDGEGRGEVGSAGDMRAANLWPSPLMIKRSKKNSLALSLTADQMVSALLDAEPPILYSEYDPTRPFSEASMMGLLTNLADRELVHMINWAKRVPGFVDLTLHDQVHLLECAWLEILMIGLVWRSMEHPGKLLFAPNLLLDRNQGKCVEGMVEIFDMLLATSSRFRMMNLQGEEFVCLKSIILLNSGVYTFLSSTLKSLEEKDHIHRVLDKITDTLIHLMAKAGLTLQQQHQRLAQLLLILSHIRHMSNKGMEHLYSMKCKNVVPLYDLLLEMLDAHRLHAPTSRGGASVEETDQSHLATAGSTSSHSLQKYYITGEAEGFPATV

Assay [17] shares this target. Nature of the assay: qHTS assay to identify small molecule agonists of the estrogen receptor alpha (ER-alpha) signaling pathway (AID 743075; calls by dose curve).
Assay [18] in a line: qHTS assay to identify small molecule antagonists of the estrogen receptor alpha (ER-alpha) signaling pathway using the BG1 cell line (AID 743080; calls by dose curve;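 note: BG1 cells stimulated with 17beta-estradiol alongside compound; nearly all actives have a fitted effect of over 25% in size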; note: potency is the fitted concentration of half-maximal effect). Summed up:
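Quantitative HTS on the Tox21 10K library: BG1 cells with endogenous ER-alpha and ERE-luciferase reporter, 17beta-estradiol stimulation, 21.5 h compound exposure, luminescence endpoint with parallel fluorescence cytotoxicity counter-read.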

Chain of Aryl hydrocarbon receptor (Homo sapiens) (P35869 whole entry, looked up): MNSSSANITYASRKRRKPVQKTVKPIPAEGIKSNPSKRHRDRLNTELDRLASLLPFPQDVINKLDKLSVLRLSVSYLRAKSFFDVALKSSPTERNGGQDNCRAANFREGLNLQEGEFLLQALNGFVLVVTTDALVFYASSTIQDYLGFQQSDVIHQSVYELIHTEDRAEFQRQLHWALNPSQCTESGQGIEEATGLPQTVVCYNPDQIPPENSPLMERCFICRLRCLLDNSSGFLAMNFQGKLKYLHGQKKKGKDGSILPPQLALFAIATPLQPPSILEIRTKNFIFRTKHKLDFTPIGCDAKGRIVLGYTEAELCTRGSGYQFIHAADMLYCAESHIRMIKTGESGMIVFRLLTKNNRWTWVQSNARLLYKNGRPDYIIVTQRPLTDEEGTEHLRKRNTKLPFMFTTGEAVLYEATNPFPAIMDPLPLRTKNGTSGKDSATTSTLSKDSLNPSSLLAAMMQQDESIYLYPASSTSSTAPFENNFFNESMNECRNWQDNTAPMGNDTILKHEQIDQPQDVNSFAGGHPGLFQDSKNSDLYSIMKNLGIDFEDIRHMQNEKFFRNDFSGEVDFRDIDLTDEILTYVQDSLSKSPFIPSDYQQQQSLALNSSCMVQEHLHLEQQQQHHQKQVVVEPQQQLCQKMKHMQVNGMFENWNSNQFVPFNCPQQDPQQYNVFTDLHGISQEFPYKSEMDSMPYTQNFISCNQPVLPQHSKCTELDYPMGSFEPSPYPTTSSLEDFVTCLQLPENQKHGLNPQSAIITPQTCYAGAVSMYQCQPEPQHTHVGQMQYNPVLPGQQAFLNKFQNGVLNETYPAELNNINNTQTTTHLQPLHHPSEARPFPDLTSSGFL
Chain of Peroxisome proliferator-activated receptor gamma (Homo sapiens) (P37231 whole entry, looked up): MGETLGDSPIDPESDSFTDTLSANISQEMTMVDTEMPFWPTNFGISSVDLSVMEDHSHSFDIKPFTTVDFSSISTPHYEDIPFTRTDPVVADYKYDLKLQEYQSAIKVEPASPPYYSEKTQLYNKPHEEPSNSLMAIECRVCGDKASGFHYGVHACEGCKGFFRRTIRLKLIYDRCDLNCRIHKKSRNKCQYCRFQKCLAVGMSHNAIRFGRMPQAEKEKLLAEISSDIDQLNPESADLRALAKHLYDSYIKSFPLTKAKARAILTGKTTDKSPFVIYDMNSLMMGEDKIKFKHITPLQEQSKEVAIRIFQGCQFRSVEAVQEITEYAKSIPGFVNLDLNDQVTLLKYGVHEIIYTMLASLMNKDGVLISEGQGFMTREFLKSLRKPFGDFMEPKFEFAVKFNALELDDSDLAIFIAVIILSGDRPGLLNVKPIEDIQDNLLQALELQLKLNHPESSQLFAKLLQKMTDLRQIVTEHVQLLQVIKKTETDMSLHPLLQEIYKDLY

With `O=C1C(c2[nH]c3ccc(S(=O)(=O)O)cc3c2O)=Nc2ccc(S(=O)(=O)O)cc21`, the Potency entry (in assay [1]; in assay [2]; in assay [4]; in [5]; with Aromatase (Homo sapiens); in assay [6]) was “inactive” in each case. Moreover, the Potency result in [7], in [8], in assay [9], in [10], in assay [11] and in [12] was “inactive” in each case. For the same compound, in [13], the Potency result was “inactive”. Also, in [3], the compound was called inactive.
`Cc1cccc2cccnc12`: the Potency entry (in assay [1]; in assay [2]; in assay [4]; in [5]; in the assay with Aromatase (Homo sapiens); in [6]) was “inactive” in each case. Besides, the Potency result in assay [14], in assay [7], in [8], in assay [10], in assay [15] and in [11] was “inactive” throughout. In [13], the Potency result was “inactive”. Further, the compound was classed as inactive in assay [3].
Take `CCC(CC)C(C)CCOC(C)=O` (stereo not given): the Potency entry (in assay [1]; in [2]; in assay [4]; in [5]; with Aromatase (Homo sapiens); in assay [6]) was “inactive” in each case. Besides, the Potency result in assay [14], in [7], in [10], in assay [11] and in [12] was “inactive” in each case. The result in assay [3] was inactive.
As to `CCCC(=O)OC(C)(C)Cc1ccccc1`, the Potency entry (in assay [1]; in assay [2]; in assay [4]; in [5]; with Aromatase (Homo sapiens); in assay [6]) was “inactive” throughout. Besides, the Potency result in assay [14], in assay [10], in [15], in assay [11], in assay [12] and in assay [13] was “inactive” throughout. In assay [3], the call was inactive.
Take `CC[N+](CC)(CC)CCOc1ccc(/C=C/c2ccccc2)cc1`: the Potency entry in [1], in assay [4], in assay [17], in [5], in [6] and in assay [14] was “inactive” each time. In addition, the Potency entry in assay [7], in [8], in assay [10], in assay [11], in [12] and in assay [13] was “inactive” each time. Further, the Potency in assay [2] is 29.8 µM (active); in assay [16], 5.35 µM [inconclusive] (active); in [18], 29.8 µM (active); with Aromatase (Homo sapiens), 29.8 µM (active). Also, the compound was called inactive in assay [3].
Take `CCCC[P+](C)(CCCC)CCCC`: the Potency entry in assay [1], in [2], in assay [16], in assay [4], in assay [18] and in [5] was “inactive” each time. Moreover, the Potency entry (with Aromatase (Homo sapiens); in [6]; in [7]; in assay [10]; in assay [11]) was “inactive” each time. The call in assay [3] was inactive.
Take `CC(C)(C)c1csc(-c2cc3cc(OCc4ccccc4CC(=O)O)ccc3o2)n1`: the Potency in assay [1] is 54.5 µM (active); in assay [2], 61.1 µM (active); in assay [4], 24.5 µM (active); in assay [8], 0.776 µM (active); in assay [15], 4.86 µM (active). In addition, the outcome in [3] was inactive. Further, the Potency result in assay [17], in assay [5] and in assay [14] was “inactive” throughout.
Consider `O=C(/C=C/c1ccc(O)c(O)c1)O[C@@H](C(=O)O)[C@@H](OC(=O)/C=C/c1ccc(O)c(O)c1)C(=O)O`, for which the Potency result (in [1]; in assay [2]; in [4]; in assay [5]; with Aromatase (Homo sapiens); in assay [6]) was “inactive” throughout. Also, the Potency result in assay [7], in assay [8], in assay [9], in assay [10], in [11] and in [12] was “inactive” in each case. Besides, the Potency result in [13] is “inactive”. Also, the compound was classed as inactive in assay [3].
For `OC/C=C/CO`, the Potency result in assay [1], in assay [2], in assay [16], in assay [4], in assay [18] and in assay [5] was “inactive” in each case. The Potency result (with Aromatase (Homo sapiens); in assay [6]; in assay [7]; in assay [9]; in assay [10]; in [11]) was “inactive” each time. In [12], the Potency entry is “inactive”. Besides, in assay [3], the compound was called inactive. Moreover, the Potency in [15] was 21.6 µM (active).
